SmPrx2 inh: inhibitors of Schistosoma mansoni peroxiredoxin 2; 65,000 tested, 0.07% active; Potency, µM; S. mansoni Prx2 activity coupled to TGR/GSH (TGR is thioredoxin glutathione reductase), NADPH fluorescence loss, qHTS
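Prx2 inhibition was measured as reduced NADPH consumption when electrons flowed from NADPH through TGR and glutathione to Prx2 and H2O2. Plates were read kinetically over 8 min; enzyme reagents were held at 4 deg C during dispensing.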
Anthrax LT inh: anthrax lethal toxin internalization inhibition | Cells, anthrax lethal toxin internalization, FRET ratio (460/530) | 70,000 tested, 0.67% active | Potency, µM (doses to about 40 µM), for the others: top-dose activity change, negative = inhibition, usual class: inhibitors | AID 912; note: % is set by controls: 0 for no effect and ±100 for the full control effect; nearly all actives have a fitted effect of over 50% in size
AmpC nodet inh: blocks E. coli AmpC beta-lactamase in absence of detergent; P00811; AmpC nitrocefin hydrolysis, absorbance 480 nm, no detergent; Potency, µM (series often up to 28.7 µM), inactives show top-dose activity change, negative = inhibition; 71,000 tested, 1.8% active; AID 585; note: % of control where 0% means no effect
Target sequence (P00811 whole entry, looked up): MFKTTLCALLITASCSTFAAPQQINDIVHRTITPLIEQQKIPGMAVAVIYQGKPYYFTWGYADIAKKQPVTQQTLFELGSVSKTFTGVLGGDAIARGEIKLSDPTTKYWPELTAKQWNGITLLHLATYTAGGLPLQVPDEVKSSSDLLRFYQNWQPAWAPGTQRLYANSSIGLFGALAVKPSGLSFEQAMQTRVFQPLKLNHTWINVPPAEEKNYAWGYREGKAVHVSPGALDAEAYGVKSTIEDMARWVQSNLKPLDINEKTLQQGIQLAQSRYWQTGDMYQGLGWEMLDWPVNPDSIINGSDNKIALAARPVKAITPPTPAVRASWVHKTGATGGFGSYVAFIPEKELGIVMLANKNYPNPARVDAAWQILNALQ
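AmpC, 20 mM phosphate pH 7.0; 15 min cpd preinc, RT; start with nitrocefin (800 uM stock); A480 kinetic read, 20 s intervals, 4 min. No-enzyme wells = negative control.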
AmpC det inh: blocks E. coli AmpC beta-lactamase in presence of detergent; 71,000 tested, 0.09% active; Potency, µM (top dose mostly 28.7 µM), for inactives: top-dose activity change, negative = inhibition; P00811; AID 584; purified AmpC, nitrocefin hydrolysis with detergent; active = well fitted curve in the direction sought with a large enough effect; inconclusive = small, poorly fitted or top-dose-only effect; note: % is set by controls: 0 for no effect and ±100 for the full control effect
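E. coli AmpC (5.3 nM) in 20 mM phosphate pH 7.0 with 0.01% Triton X-100, preincubated 15 min RT with compound; nitrocefin (2 uL of 800 uM stock) hydrolysis followed by 480 nm absorbance every 20 s over 4 min.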
An asterisk follows results filed as active; ? = inconclusive; . = no result given; [ ] = another dose, or the depositor's remark. The list is not random: actives were taken first. Their share in the collection is about 2.4%. Unless noted, calls come from the whole dose curve. Potency is the fitted concentration of half-maximal effect.

SMILES	SmPrx2 inh	Anthrax LT inh	AmpC nodet inh	AmpC det inh
Cc1cc(C)c(OCC(=O)Nc2ccccc2N2CCOCC2)c(C)c1	>57	?	22%	0%
O=c1oc2ccccc2n1Cc1ccccc1Cl	>57	?	4µM*	14%
C[C@@]12C[C@H](O)[C@@H]3[C@H](CCC4=CC(=O)CC[C@]43C)[C@H]1CC[C@@H]2c1csc(-c2ccccc2)n1	>57	?	-5%[5.75 µM]	-6%[5.75 µM]
COc1ccc2c(c1)[C@]13CCCC[C@@H]1[C@H](C2)NCC3	>57	23%	1%	-1%
CC(=O)NCCn1c(SCC#N)nc2ccccc2c1=O	>57	?	6%	1%
Cc1nc2ccccc2c2oc(C(=O)Nc3ccc4c(c3)OCCO4)cc12	>57	0.79µM*	-1%	1%
Cc1ccc(S(=O)(=O)Nc2cccc(-c3cn4ccsc4n3)c2)cc1	>57	?	6.3µM*	-1%
CC1Cc2ccccc2N1C(=O)CSc1nnc(NC(=O)Cc2cccs2)s1 (stereo not drawn)	>57	?	13µM*[single pt active]	8%
CCn1ccnc1C(O)c1cccc(OC)c1OC (stereo not drawn)	>57	-9%	4µM*[single pt active]	12%
N[C@@H]1CCc2cc(O)c(O)cc2C1	>57	?	-10%	-1%
C=CCNS(=O)(=O)c1ncnc2nc[nH]c12	>57	1%[8 µM]	-7%[5.75 µM]	-2%[5.75 µM]
O=C(COC(=O)Cc1ccc(S(=O)(=O)N2CCOCC2)s1)NCc1ccccc1	>57	-3%	14%	-3%
CCOC(=O)CCc1c(C)nc2cc(-c3ccccc3OC)[nH]n2c1=O	>57	-6%	4µM*[single pt active]	9%
N#Cc1c(C(F)(F)F)cc(C2CC2)[nH]c1=O	>57	-11%	4µM*[single pt active]	15%
CCOC(=O)N1CCN(c2c(NCCN(C)Cc3ccccc3)c(=O)c2=O)CC1	>57	-7%	4µM*[single pt active]	10%
CC(/C=C/C=C(C)/C=C/C(=O)O)=C\C=C\C=C(C)\C=C\C=C(C)\C=C\C(=O)O	.	-4%	36%	7%
CCN1CCN(CCCNC(=O)c2cc3cc4ccc(OC)cc4nc3o2)CC1	>57	?	34%	-3%
O=C(O)[C@H]1[C@H](C(=O)O)[C@H]2CC[C@@H]1O2	>57	2%	9%	-3%
O=C1c2ccccc2C(Nc2ccccc2F)N1c1cccnc1 (stereo not drawn)	>57	0%	4µM*[single pt active]	13%
COc1cc2cc(C(c3nnnn3C3CCCC3)N3CCc4ccccc43)c(=O)[nH]c2cc1OC (stereo not drawn)	>57	?	118%	20%
O=C(NCc1cccnc1)c1cnn2ccccc12	>57	0%	4µM*	14%
CCN(CC)CCCNC(=O)c1cc2c(-c3ccc(Cl)cc3)nn(C)c2s1	>57	2.5µM*	4µM*[single pt active]	14%
C[C@@H]1CN(CCCn2c3ccccc3c3ccccc32)C[C@H](C)N1	>57	32µM*	84%	-3%
COc1ccccc1C(=O)n1nc(-c2cccnc2)nc1N	>57	28%	4µM*[single pt active]	13%
O=C(Cc1cc(=O)[nH]c(=O)[nH]1)NCC1CCCO1 (stereo not drawn)	>57	4µM*	71%	9%
SMILES	SmPrx2 inh	Anthrax LT inh	AmpC nodet inh	AmpC det inh
COc1ccc(S(=O)(=O)Cc2ccc(C(=O)N3CCc4ccccc4C3)o2)cc1	>57	-14%	3.2µM*[single pt active]	6%
CN(C)C(=O)c1ccc(-c2ccc3ncnc(NCc4ccccc4)c3c2)cc1	>57	11%	44%	-16%
Nc1ccc(S(=O)(=O)NCc2nccs2)cc1	>57	-10%[8 µM]	16%[5.75 µM]	-2%[5.75 µM]
CCCCSc1nc2c(cc1C#N)CCC2	>57	-13%	-6%	-4%
O=C(NCc1ccc2c(c1)OCO2)c1cccc2c1C(=O)N(C1CCCCC1)C2	>57	2%	2.5µM*[single pt active]	14%
CCc1ncc(C(O)c2cccc(OC)c2OC)n1C (stereo not drawn)	>57	1%	-13%	-6%
CCOC(=O)c1c(NC(=O)c2ccc(Br)o2)sc(C)c1CC	.	5µM*	8%	6%
O=C(Nc1ncc(Br)s1)C(Cc1ccccc1)n1cccc1 (stereo not drawn)	>57	?	13µM*	3%
Cc1cccc(CN2CCC(CNC(=O)C3CCCN(S(=O)(=O)c4cnc[nH]4)C3)CC2)c1 (stereo not drawn)	>57	-11%	3.2µM*[single pt active]	12%
O=C(O)C1=CC(=C(c2ccc(O)c(C(=O)O)c2)c2ccc(O)c(C(=O)O)c2)C=CC1=O	>57	?	7.9µM*	10µM*
Cc1ccc(CCNC(=O)CCNS(=O)(=O)c2ccc3c(c2)c(=O)n(C)c(=O)n3C)cc1	>57	2%	39%	10%
CCCS(=O)(=O)N1CCCC(C(=O)NCCCN2CCN(c3ccccc3F)CC2)C1 (stereo not drawn)	>57	-1%	45%	-4%
Cc1ccc(/C(C#N)=C/c2cccc([N+](=O)[O-])c2)cc1	>57	?	-4%[5.75 µM]	-4%[5.75 µM]
O=C(CCc1ccc(S(=O)(=O)N2CCCCC2)cc1)c1nnc(-c2ccccc2)o1	>57	-22%	20µM*[single pt active]	-6%
O=C(Nc1ccccc1)C1=C(O)CC(c2ccco2)CC1=Nc1ccccc1 (stereo not drawn)	>57	-2%	7.9µM*	21%
CCOc1ccc(NC(=O)CSc2nnc(Cn3c(=O)sc4ccccc43)n2C)cc1	>57	-4%	4µM*[single pt active]	25%
N=c1n(CCO)c2ccccc2n1CCOc1ccc(Cl)cc1Cl	>57	?	4µM*[single pt active]	10%
COc1ccccc1CNC(=O)c1cc2sccc2n1C	>57	?	16%	-1%
COc1cc(-c2nc(-c3ccc(Br)o3)no2)cc(OC)c1OC	>57	-24%	4µM*[single pt active]	15%
CCSc1ccc2c(c1)N(CCCN1CCN(C)CC1)c1ccccc1S2	>57	15%[3.58 µM]	57%[12.8 µM]	-3%[12.8 µM]
CNc1ccc2oc(C[C@@H]3O[C@@]4(CC[C@H]3C)O[C@@H]([C@@H](C)C(=O)c3ccc[nH]3)[C@@H](C)C[C@H]4C)nc2c1C(=O)O	>57	?	6%	-11%
CN(C)CN1CSC(=S)N(CN(C)C)C1	>57	-1%[8 µM]	-13%[5.75 µM]	-6%[5.75 µM]
CN1CCN(CCCN2c3ccccc3Sc3ccc(Cl)cc32)CC1	>57	25µM*	61%[12.8 µM]	-2%[12.8 µM]
CC(=O)[O-].CC(=O)[O-].CC(=O)[O-].[Cr+3]	.	-7%	-7%	5%
O=C(NCCN1CCOCC1)c1ccc(CS(=O)(=O)c2ccc(Br)cc2)o1	>57	-3%	31%	-1%
SMILES	SmPrx2 inh	Anthrax LT inh	AmpC nodet inh	AmpC det inh
CCOC(=O)C1CCCN(c2c(N3CCN(c4ccccn4)CC3)c(=O)c2=O)C1 (stereo not drawn)	>57	1%	4µM*[single pt active]	11%
CCCn1c(-c2ccc(F)cc2)nc2c(N3CCCN(Cc4ccccc4)CC3)nc(C)nc21	.	6.3µM*	98%	17%
Cc1cccc(NC(=O)Nc2ccc(C#N)cc2)n1	>57	-7%	0%	3%
CCOC(=O)c1c(NC(=O)CSc2nnc(-c3ccccc3)n2CC)sc(C(C)=O)c1C	.	-10%	60%	-2%
OC1(C(O)(c2ccc(-c3ccccc3)cc2)c2ccc(-c3ccccc3)cc2)CCCCC1	>57	-7%[8 µM]	-4%[5.75 µM]	-5%[5.75 µM]
CN(C)c1ncnc2ccc(-c3ccc4c(c3)OCO4)cc12	>57	-15%	118%	2%
